From PubChem
ATXN2 expr inh: reduces ATXN2 reporter expression in HEK-293 cells; Potency, µM (titrated, usually from 57 µM), without a hit: top-dose activity change, negative = inhibition, actives largely listed as inhibitors; 0.72% of 360,000 active; HEK-293 ATXN2-luciferase reporter, luminescence, 24 h; note: % is set by controls: 0 for no effect and ±100 for the full control effect; nearly all actives have a fitted effect of over 55% in size
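ATXN2-luciferase reporter cells (luciferase flanked by upstream and downstream ATXN2 gene portions) were treated 24 h at 37 °C with compounds at up to 57 uM. SteadyGlo luminescence gave expression; GF-AFC fluorescence gave viability.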
A549 viability: counter-screen for Nrf2 inhibitors: cytotoxicity in A549 cells; A549 ARE-Fluc cells, CellTiter-Fluor viability, 18-24 h; 0.16% of 390,000 active; Potency, µM (series often up to 46 µM), inactives show at the top dose activity change, negative = cytotoxicity, most hits filed as inhibitors; note: % is set by controls: 0 for no effect and ±100 for the full control effect
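A549 ARE-Fluc cells in 5% FBS OPTI-MEM, 5000 cells/well, rested 2 h then exposed to compounds in concentration-response for 18-24 h at 37 °C. Viability by CellTiter-Fluor fluorescence (Ex 405/Em 525) after 30 min; luciferase luminescence (BugLite, 15 min, RT) read afterwards.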
Nrf2 ARE act: Nrf2 pathway activation | 0.31% of 410,000 active | Potency, µM (series often up to 46.1 µM), inactives show top-dose activation, usual class: activators | AID 624171 | AREc32 ARE-luciferase reporter (MCF7-derived line), luminescence, 24 h; note: % of control where 0% means no effect; nearly all actives have a fitted effect of over 65% in size
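AREc32 cells carrying an ARE-driven firefly luciferase, 1000 cells/well in OPTI-MEM with 5% FBS, dosed after overnight attachment and incubated 24 hr at 37 deg C. Steady-Glo luminescence read after 30 min at RT.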
ATXN viability: reduces viability in counter-screen for ATXN expression inhibitors | S2 cells (HEK-293 line with an ATXN2-luciferase reporter) viability, CellTiter-Fluor protease fluorescence, 24 h | Potency, µM (series often up to 56.7 µM), hits mostly cytotoxic | 0.49% of 400,000 active | AID 651635; note: nearly all actives have a fitted effect of over 40% in size
Nrf2 block: inhibitors of Nrf2 signaling | AID 504444 | A549 ARE-Fluc reporter, luciferase luminescence, 18-24 h | Potency, µM (doses to about 46 µM), for the others: top-dose activity change, negative = inhibition, most hits filed as inhibitors | 2.1% of 360,000 active; note: % is set by controls: 0 for no effect and ±100 for the full control effect; nearly all actives have a fitted effect of over 60% in size
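Quantitative HTS in A549 cells stably bearing an antioxidant response element-firefly luciferase construct. Inhibition of Nrf2-driven transcription was scored by luminescence after 18-24 h of compound exposure at 37 °C.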
Starred values were filed as active, the others as inactive; i = inactive; u = inconclusive; x = no result given; ! = not confirmed by another sample. Compounds with a hit are over-represented: about 2.9% of the library has one in this group of screens. Calls come from the whole dose curve; as a rule, active = well fitted curve in the direction sought with a large enough effect; inconclusive = small, poorly fitted or top-dose-only effect, or another doubt; inactive = no such curve, though single readings can be large; an effect the other way counts as inactive or inconclusive. Potency is the fitted concentration of half-maximal effect.

SMILES | ATXN2 expr inh | A549 viability | Nrf2 ARE act | ATXN viability | Nrf2 block
O=C(COc1ccc2c(-c3ccccc3)cc(=O)oc2c1)Nc1ccc(CCO)cc1 | x | -9% | 3% | u | 10µM*
Cc1ccc(C(=O)N2CCCCC2)cc1NC(=O)c1nsc2ccccc12 | -4% | 0% | 4% | u | x
CCc1cc2c(=O)c(-c3nc(C)cs3)coc2cc1OC(C)C(=O)NCCO (stereo not drawn) | 4% | -1% | 0% | i | 13µM*
O=C1CN(C(=O)c2cc3ccccc3oc2=O)C(c2ccc(F)cc2)c2cc(F)ccc2N1 (stereo not drawn) | -2% | -5% | 0% | i | 5%
CCOC(=O)c1c(C)[nH]c(C(=O)CN2C(=O)NC(C)(c3ccc4ccccc4c3)C2=O)c1C (stereo not drawn) | 4% | -19% | 2% | i | 26µM*
CC(C)c1ccc(CNc2nc(-c3ccco3)nn2S(=O)(=O)c2ccccc2)cc1 | 8% | -10% | 5% | i | -2%
C/C=C/c1ccc(OC)c(OC(C)=O)c1 | 4% | -1% | 0% | i | 28%
O=c1cnnc(N/N=C/c2c[nH]c3ccccc23)[nH]1 | 20% | -4% | 13µM* | i | u
C[C@@H]1CN(C(=O)c2ccc(OC3CCN(S(=O)(=O)N(C)C)CC3)cc2)C[C@H](C)O1 | -7% | 0% | 0% | i | -4%
c1ccc(-c2nc3ccccc3[nH]2)cc1 | 45% | 3% | 3% | i | u
CCOC(=O)c1c(-c2ccc(C)o2)csc1NC(=O)CSc1nnc(C)s1 | -3% | -19% | 3% | i | u
COc1cccc(-c2csc(N3CCN(C(=S)Nc4ccccc4Cl)CC3)n2)c1 | 13% | -11% | 3% | i | u
O=C(CSc1nnc(-c2ccccc2Br)n1-c1ccccc1)c1ccc(F)cc1 | -16% | u | 5% | i | 18µM*
CCOC(=O)c1ccc(NC(=S)N2CCSC2c2ccc(Cl)cc2)cc1 (stereo not drawn) | 11% | u | 3% | u | 21µM*
COc1cccc(NC(=O)COC(=O)COc2cccc3c2OC(C)(C)C3)c1 | 6% | 2% | 0% | u | 15%
Cc1oc2c(c1C(=O)N1CCC(C)CC1)C(=O)c1ccccc1C2=O | 25µM* | u | -4% | 18µM* | 26µM*
O=C(CC1(O)C(=O)Nc2cc(Cl)cc(Cl)c21)c1ccccc1O (stereo not drawn) | u | -13% | 16µM* | u | -27%
O=C(Nc1ccccc1)c1cc(C2CCCN(C(=O)C3CC3)C2)on1 (stereo not drawn) | 10µM* | x | -4% | i | x
CC(Cc1ccccc1)=NNc1ccc([N+](=O)[O-])cc1[N+](=O)[O-] | 0% | u | 3% | u | 23µM*
O=C(CCS(=O)(=O)c1ccccc1)Nc1nncs1 | 59% | u | 5% | i | -14%
CCN(CC)S(=O)(=O)c1ccc(N/N=C/c2ccc(O)cc2O)nc1 | 2.8µM* | -11% | 0% | u | u
CCC1=Nc2cc(C(=O)NCCCOC)ccc2Sc2ccc(Br)cc21 | -15% | -5% | -1% | u | u
N#CC(c1ccccc1)c1ccc2c(C(F)(F)F)cc(C(F)(F)F)nc2n1 (stereo not drawn) | u | u | u | u | 26µM*
Cc1ccc2c(c1)c(=O)c(S(=O)(=O)c1ccc(C)c(C)c1)cn2CC(=O)Nc1ccccc1 | 11% | -3% | 1% | i | 8%
CCCCOc1cccc(C(=O)Nc2ccc(NC(=O)c3cccs3)cc2)c1 | u | u | 11% | 18µM* | u
SMILES | ATXN2 expr inh | A549 viability | Nrf2 ARE act | ATXN viability | Nrf2 block
COc1ccc(OC)c(C2=NS(=O)(=O)N(C)C(C(=O)Nc3ccc(F)cc3F)=C2)c1 | -14% | u | 0% | i | 15µM*!
CCC(Oc1ccc(F)cc1)C(=O)Nc1nc(-c2ccc(F)cc2)ns1 (stereo not drawn) | x | u | -1% | x | 16µM*
CNC(=O)CNC(=O)Nc1ccc(Cl)c(Cl)c1 | -21% | 12% | 0% | i | 21%
O=S(=O)(c1ccc(C2CCCCC2)cc1)N1CCOCC1 | 1% | -6% | 0% | i | -3%
Cc1cccc(C(=O)N2N=C(c3ccc(NS(C)(=O)=O)cc3)CC2c2cccs2)c1 (stereo not drawn) | -16% | -19% | 3% | i | 23µM*
Cc1ccc(CC(=O)Nc2ccncc2)cc1 | x | -4% | 0% | i | u
